# Reference: the supplement of paper PMC10849652
# About 8,800 targets were measured; listed, in parts, are those with a hit and a random draw of the rest. About 0.5% of all pairs of compound and target were hits. Unmarked numbers belong to inactive results.
# What was measured:
# Assay in all cases: log2 fold change, soluble protein after heating vs DMSO (PISA); higher = thermal stabilisation; K562 lysate, 10 uM; active = over 0.2 and 3.5 SD of the protein, either way, in both replicates (recomputed)
# vemurafenib = compound: CCCS(=O)(=O)Nc1ccc(F)c(C(=O)c2c[nH]c3ncc(-c4ccc(Cl)cc4)cc23)c1F [vemurafenib]
# How it was run: (§1)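 The values are log-two fold changes in thermal stability compared with solvent controls and come from duplicates. They were obtained by TMTpro 16plex LC-MS/MS, with channel sums equalised, on the supernatant after 21,000xg for 90 min. That supernatant came from crude K562 extract at 1 mg/mL protein treated with 10 μM compound for 30 min, heated for 3 min across 48°C-58°C, pooled and brought to 0.5% NP-40 at 4°C.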
# [1] = compound: CCCS(=O)(=O)Nc1ccc(F)c(C(=O)c2c[nH]c3ncc(Cl)cc23)c1F
# How it was run: as §1
# barasertib = compound: CCN(CCCOc1ccc2c(Nc3cc(CC(=O)Nc4cccc(F)c4)[nH]n3)ncnc2c1)CCOP(=O)(O)O [barasertib]
# How it was run: as §1
# [2] = compound: CC[C@@H]1C(=O)N(C)c2cnc(Nc3ccc(C(=O)NC4CCN(C)CC4)cc3OC)nc2N1C1CCCC1
# How it was run: as §1
# volasertib = compound: CC[C@@H]1C(=O)N(C)c2cnc(Nc3ccc(C(=O)N[C@H]4CC[C@H](N5CCN(CC6CC6)CC5)CC4)cc3OC)nc2N1C(C)C [volasertib]
# How it was run: as §1
# [3] = compound: CCn1c(C(=O)N(C2CC2)C2CC2)cc2c3c(ncn3C)c(Nc3cc(C)n(C)n3)nc21
# How it was run: as §1
# [4] = compound: CCn1cc(-c2ccnc3[nH]c(-c4cccc(CN(C)C)c4)cc23)c(-c2ccc(NC(=O)N(C)C)cc2)n1
# How it was run: as §1
# [5] = compound: CN1CCC(CNc2ccc3ncc(-c4cccc(OC(F)(F)F)c4)n3n2)CC1
# How it was run: as §1
# saracatinib = compound: CN1CCN(CCOc2cc(OC3CCOCC3)c3c(Nc4c(Cl)ccc5c4OCO5)ncnc3c2)CC1 [saracatinib]
# How it was run: as §1
# sotrastaurin = compound: CN1CCN(c2nc(C3=C(c4c[nH]c5ccccc45)C(=O)NC3=O)c3ccccc3n2)CC1 [sotrastaurin]
# How it was run: as §1
# alvocidib = compound: CN1CC[C@H](c2c(O)cc(O)c3c(=O)cc(-c4ccccc4Cl)oc23)[C@H](O)C1 [alvocidib]
# How it was run: as §1
# Tubastatin A = compound: CN1CCc2c(c3ccccc3n2Cc2ccc(C(=O)NO)cc2)C1 [Tubastatin A]
# How it was run: as §1
# [6] = compound: CNC(=O)C1=CC=CC=C1NC2=NC(=NC=C2Cl)NC3=C(C=C(C=C3)N4CCOCC4)OC
# How it was run: as §1
# defactinib = compound: CNC(=O)c1ccc(Nc2ncc(C(F)(F)F)c(NCc3nccnc3N(C)S(C)(=O)=O)n2)cc1 [defactinib]
# How it was run: as §1
# [7] = compound: CNc1nc(-c2ccc3c(N)n[nH]c3c2)cc(N2C[C@@H](C(=O)NC3CCCCC3)CC[C@H]2C)n1
# How it was run: as §1
# encorafenib = compound: COC(=O)N[C@@H](C)CNc1nccc(-c2cn(C(C)C)nc2-c2cc(Cl)cc(NS(C)(=O)=O)c2F)n1 [encorafenib]
# How it was run: as §1
# [8] = compound: COC(=O)[C@H](CCSC)NC(=O)C1=C(C=C(C=C1)NC[C@H](CS)N)C2=CC=CC=C2
# How it was run: as §1
# alisertib = compound: COc1cc(Nc2ncc3c(n2)-c2ccc(Cl)cc2C(c2c(F)cccc2OC)=NC3)ccc1C(=O)O [alisertib]
# How it was run: as §1
# [9] = compound: COc1cc2nc(-c3cc(F)ccc3O)nc(N[C@@H]3CNC[C@H]3C(C)(C)O)c2cc1OC
# How it was run: as §1
# gefitinib = compound: COc1cc2ncnc(Nc3ccc(F)c(Cl)c3)c2cc1OCCCN1CCOCC1 [gefitinib]
# How it was run: as §1
# Sequence of UniProt O94855 (O94855 whole entry, looked up): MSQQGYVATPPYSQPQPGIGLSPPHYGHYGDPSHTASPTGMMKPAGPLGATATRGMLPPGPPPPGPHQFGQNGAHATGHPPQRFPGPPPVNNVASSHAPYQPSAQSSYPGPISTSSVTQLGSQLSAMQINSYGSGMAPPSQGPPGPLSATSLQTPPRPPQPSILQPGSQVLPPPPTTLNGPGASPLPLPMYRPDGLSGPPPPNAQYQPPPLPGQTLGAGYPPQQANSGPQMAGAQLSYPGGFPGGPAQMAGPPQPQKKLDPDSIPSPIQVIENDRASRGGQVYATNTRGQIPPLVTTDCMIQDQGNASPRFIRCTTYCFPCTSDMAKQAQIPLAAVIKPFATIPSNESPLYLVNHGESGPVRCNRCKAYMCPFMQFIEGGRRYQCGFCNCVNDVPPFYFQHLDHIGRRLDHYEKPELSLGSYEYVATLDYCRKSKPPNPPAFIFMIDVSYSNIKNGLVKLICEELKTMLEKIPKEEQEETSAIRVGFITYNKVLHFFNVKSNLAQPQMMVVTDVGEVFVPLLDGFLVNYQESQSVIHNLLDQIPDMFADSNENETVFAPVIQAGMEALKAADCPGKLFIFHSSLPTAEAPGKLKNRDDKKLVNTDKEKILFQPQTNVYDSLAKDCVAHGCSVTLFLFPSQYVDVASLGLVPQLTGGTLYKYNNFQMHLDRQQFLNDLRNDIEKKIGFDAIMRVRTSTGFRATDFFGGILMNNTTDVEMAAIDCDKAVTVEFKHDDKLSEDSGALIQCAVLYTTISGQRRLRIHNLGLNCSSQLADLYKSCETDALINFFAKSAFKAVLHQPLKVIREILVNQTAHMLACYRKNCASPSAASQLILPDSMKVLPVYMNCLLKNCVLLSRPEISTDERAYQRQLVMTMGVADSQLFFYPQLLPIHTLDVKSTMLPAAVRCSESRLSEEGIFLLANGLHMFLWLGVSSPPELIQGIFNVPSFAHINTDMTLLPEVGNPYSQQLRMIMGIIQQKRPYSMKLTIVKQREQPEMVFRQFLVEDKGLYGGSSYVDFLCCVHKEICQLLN
# Sequence of UniProt O14730 (O14730 whole entry, looked up): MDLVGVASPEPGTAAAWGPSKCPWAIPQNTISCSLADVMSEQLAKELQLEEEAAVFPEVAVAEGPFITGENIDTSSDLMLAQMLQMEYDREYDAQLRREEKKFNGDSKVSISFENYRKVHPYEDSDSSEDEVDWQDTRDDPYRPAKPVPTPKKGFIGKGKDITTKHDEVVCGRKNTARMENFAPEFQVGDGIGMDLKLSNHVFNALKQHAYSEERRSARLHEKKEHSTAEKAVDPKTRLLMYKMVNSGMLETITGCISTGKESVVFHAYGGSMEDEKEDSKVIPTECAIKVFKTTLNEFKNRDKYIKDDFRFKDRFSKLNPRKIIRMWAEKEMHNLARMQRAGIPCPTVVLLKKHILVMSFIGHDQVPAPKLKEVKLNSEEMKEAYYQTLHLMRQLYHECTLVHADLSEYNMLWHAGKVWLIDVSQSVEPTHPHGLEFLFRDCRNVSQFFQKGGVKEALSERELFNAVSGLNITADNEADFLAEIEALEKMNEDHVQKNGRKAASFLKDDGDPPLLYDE
# Sequence of UniProt Q13546 (Q13546 whole entry, looked up): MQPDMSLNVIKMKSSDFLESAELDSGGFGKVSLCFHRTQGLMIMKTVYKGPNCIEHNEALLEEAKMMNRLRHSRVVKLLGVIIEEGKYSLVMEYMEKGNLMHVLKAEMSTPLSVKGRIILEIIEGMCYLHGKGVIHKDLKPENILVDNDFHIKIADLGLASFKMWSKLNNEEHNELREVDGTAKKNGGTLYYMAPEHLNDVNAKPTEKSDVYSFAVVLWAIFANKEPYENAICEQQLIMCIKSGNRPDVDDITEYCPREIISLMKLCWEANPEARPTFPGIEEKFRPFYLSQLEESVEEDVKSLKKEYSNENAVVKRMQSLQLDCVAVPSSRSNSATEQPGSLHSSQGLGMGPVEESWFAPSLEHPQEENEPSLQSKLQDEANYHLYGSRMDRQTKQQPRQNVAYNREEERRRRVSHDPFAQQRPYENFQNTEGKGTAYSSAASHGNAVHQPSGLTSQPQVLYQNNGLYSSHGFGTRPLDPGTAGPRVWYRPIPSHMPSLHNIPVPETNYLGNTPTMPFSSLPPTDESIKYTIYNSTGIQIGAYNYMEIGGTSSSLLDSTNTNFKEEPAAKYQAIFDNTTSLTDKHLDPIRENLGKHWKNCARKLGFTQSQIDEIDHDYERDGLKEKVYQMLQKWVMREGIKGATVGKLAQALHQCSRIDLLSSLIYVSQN
# Sequence of UniProt Q99708 (Q99708 whole entry, looked up): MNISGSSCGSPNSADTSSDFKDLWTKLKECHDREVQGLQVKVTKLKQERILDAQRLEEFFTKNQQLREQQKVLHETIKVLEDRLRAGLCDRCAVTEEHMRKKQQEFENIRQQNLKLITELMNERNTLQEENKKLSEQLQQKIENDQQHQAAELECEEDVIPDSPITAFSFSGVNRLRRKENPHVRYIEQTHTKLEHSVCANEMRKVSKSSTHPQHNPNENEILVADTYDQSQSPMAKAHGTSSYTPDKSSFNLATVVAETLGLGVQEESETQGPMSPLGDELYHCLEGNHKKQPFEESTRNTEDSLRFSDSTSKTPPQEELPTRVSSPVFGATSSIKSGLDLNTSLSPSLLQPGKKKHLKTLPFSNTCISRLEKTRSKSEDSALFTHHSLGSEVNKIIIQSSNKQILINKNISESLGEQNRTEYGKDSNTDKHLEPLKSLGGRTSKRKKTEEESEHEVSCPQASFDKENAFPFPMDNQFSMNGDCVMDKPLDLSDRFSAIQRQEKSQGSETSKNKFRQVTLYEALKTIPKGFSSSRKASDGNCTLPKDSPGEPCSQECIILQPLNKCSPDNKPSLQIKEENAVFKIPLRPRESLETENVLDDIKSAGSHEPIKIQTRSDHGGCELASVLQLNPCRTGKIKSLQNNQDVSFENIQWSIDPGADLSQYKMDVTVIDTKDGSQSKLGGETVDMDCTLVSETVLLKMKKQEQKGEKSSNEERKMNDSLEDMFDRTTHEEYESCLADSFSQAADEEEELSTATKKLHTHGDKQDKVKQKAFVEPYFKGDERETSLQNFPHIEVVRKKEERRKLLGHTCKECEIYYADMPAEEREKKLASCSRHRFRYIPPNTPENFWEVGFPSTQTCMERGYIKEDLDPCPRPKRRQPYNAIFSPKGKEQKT
# Sequence of UniProt P31949 (P31949 whole entry, looked up): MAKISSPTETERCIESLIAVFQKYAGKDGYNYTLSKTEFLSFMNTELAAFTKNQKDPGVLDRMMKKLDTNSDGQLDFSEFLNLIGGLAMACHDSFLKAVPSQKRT
# Sequence of UniProt Q96HR9 (Q96HR9 whole entry, looked up): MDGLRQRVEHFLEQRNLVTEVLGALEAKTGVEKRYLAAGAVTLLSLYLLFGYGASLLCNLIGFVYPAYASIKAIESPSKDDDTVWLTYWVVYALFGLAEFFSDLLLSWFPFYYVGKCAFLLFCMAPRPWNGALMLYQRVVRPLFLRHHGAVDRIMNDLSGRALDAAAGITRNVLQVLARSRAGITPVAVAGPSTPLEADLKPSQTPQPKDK
# Sequence of UniProt Q8NC44 (Q8NC44 whole entry, looked up): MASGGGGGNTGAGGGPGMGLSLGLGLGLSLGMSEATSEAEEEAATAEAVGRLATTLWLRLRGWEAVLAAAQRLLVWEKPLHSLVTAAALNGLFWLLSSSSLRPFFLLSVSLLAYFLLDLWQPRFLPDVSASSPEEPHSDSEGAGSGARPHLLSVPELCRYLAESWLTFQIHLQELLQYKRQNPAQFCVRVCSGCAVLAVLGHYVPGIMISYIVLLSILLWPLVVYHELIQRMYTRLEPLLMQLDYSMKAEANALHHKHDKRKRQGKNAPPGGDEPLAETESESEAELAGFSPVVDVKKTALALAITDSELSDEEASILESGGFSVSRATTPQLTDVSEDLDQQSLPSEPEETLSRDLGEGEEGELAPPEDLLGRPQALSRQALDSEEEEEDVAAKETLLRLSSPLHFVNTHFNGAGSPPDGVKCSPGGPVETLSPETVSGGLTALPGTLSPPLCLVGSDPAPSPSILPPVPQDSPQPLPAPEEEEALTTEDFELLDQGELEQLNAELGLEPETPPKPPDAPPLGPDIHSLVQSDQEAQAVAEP
# Sequence of UniProt Q16576 (Q16576 whole entry, looked up): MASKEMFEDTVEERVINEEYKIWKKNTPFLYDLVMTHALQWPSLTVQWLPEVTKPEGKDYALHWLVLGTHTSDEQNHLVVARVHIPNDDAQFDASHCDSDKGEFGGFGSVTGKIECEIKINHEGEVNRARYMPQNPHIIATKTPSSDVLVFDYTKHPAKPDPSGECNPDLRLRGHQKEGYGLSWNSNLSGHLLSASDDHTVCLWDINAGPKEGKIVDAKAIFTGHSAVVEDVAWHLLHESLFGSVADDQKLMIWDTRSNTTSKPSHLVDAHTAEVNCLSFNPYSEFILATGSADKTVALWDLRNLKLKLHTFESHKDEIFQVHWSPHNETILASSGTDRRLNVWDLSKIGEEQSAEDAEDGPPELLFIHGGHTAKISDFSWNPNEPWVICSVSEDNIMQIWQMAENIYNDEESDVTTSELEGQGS
# Sequence of UniProt P38159 (P38159 whole entry, looked up): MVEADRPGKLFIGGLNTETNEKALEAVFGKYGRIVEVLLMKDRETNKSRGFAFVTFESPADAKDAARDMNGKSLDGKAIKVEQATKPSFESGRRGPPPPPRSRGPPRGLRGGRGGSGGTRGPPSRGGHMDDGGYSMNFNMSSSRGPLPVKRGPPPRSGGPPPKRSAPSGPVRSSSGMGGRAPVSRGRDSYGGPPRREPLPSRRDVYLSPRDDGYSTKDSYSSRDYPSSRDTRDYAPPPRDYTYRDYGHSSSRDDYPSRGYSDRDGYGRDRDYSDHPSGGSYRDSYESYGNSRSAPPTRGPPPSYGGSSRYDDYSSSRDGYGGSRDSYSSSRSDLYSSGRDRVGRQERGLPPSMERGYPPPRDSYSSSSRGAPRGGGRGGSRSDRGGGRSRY
Target,log2 fold change (vemurafenib),log2 fold change [1],log2 fold change (barasertib),log2 fold change [2],log2 fold change (volasertib),log2 fold change [3],log2 fold change [4],log2 fold change [5],log2 fold change (saracatinib),log2 fold change (sotrastaurin),log2 fold change (alvocidib),log2 fold change (Tubastatin A),log2 fold change [6],log2 fold change (defactinib),log2 fold change [7],log2 fold change (encorafenib),log2 fold change [8],log2 fold change (alisertib),log2 fold change [9],log2 fold change (gefitinib)
REEP6 (UniProt Q96HR9),0.072,0.021,0.093,-0.022,0.077,0,-0.358 (active),0.072,0.094,0.017,-0.089,0.045,0.02,0.056,-0.013,0.076,-0.025,0.032,-0.036,-0.175
RHAG (UniProt Q02094),-0.032,-0.116,0.054,-0.16,0.053,-0.003,-0.413 (active),0.121,0.053,0.029,-0.133,0.031,0.043,-0.043,0.037,0.016,0.02,-0.004,0.046,-0.051
RCC1 isoform 2 (UniProt P18754),0.049,0.018,-0.008,-0.114,-0.066,0.027,-0.105,-0.046,-0.021,0.001,0.012,-0.168,0.018,0.055,-0.007,0.006,0.151,0.006,-0.017,-0.003
SEC24D isoform 2 (UniProt O94855),-0.039,0.027,-0.002,-0.032,-0.032,-0.011,-0.001,-0.009,0.005,-0.025,-0.012,-0.018,0.002,0.012,-0.008,0.029,-0.163,0.005,0.006,0.006
RIOK3 (UniProt O14730),0.021,-0.004,0.004,-0.098,-0.041,-0.032,-0.052,-0.024,-0.03,0.013,-0.04,-0.273 (active),0.029,0.018,0.12,0.058,0.132,-0.006,0,0.055
RBBP8 isoform 2 (UniProt Q99708),0.002,0.182,-0.013,0.079,-0.019,-0.065,0.065,-0.021,0.018,-0.017,0.013,0.07,0.061,-0.023,0.108,-0.039,-0.074,-0.008,0.009,-0.014
RETREG2 (UniProt Q8NC44),0.037,-0.036,0.033,-0.009,0.09,-0.086,-0.261,0.014,,0.112,-0.069,-0.025,0,-0.12,,-0.002,-0.096,-0.029,-0.007,-0.058
RIPK1 (UniProt Q13546),-0.053,0.027,0.01,-0.026,-0.066,0.027,-0.019,-0.013,0.016,-0.045,0.001,-0.108,0.044,0.065,0.035,-0.017,0.025,-0.025,-0.016,0.042
RXRB isoform 3 (UniProt P28702),0.028,0.136,0.106,0.008,-0.125,,-0.008,-0.089,-0.048,-0.051,0.008,,0.126,0.05,-0.003,0.066,-0.042,-0.044,0.073,0.047
S100A11 (UniProt P31949),0.005,-0.015,0.008,0.037,0.098,0.004,-0.008,-0.052,0.023,-0.036,0.085,0.075,0.029,0.059,-0.011,-0.021,0.007,0.024,-0.01,-0.089
RTTN (UniProt Q86VV8),0.066,0.011,0.043,-0.101,-0.293,0.099,-0.347,-0.316,0.047,,0.088,-0.242,0.082,0.401,0.018,0.069,-0.085,-0.002,-0.301,0.049
RANBP2 (UniProt P49792),-0.031,0.015,0.043,-0.022,-0.048,0.026,-0.019,-0.031,0.018,0.015,-0.001,-0.169,0.011,0.004,-0.041,0.038,0.042,-0.01,0,-0.013
RPS26P11 (UniProt Q5JNZ5),0.012,-0.01,-0.03,0.041,0.017,0.02,-0.688 (active),0.224,0.009,0.05,-0.216,0.038,-0.064,0.011,0.02,0.007,0.006,-0.006,-0.032,-0.056
RPS18 (UniProt P62269),0.006,0.022,-0.007,-0.014,0.018,0.009,-0.219 (active),0.063,0.002,0,-0.057,0.04,-0.021,0.016,0.025,-0.022,0.054,0.013,0.001,-0.032
RBBP7 (UniProt Q16576),0.044,-0.021,-0.072,-0.017,-0.004,-0.002,,,0.021,0.043,,-0.005,0.006,-0.018,-0.125,0.032,-0.021,0.014,-0.003,0.006
RBMX (UniProt P38159),-0.058,0.013,-0.026,-0.012,-0.02,0.067,-0.007,0.009,-0.031,-0.014,-0.003,-0.03,-0.042,0.023,-0.022,0.021,-0.068,0.002,0.013,0.023
